Laboratory results: PubChem BioAssay AID1906 (The Scripps Research Institute Molecular Screening Center, 2009)
Hit rate of the full screen: of about 300,000 compounds, about 1,500 (0.5%) were called active. Shown is part of a subset that was picked to be rich in actives. Unmarked numbers belong to inactive results.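 How the source made its calls: active means inhibition above the mean of all tested compounds plus 3 SD, set per screening campaign (cut at about 17% in these data); inactive means the rest.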

Each molecule was assayed on cathepsin L1 (Fasciola hepatica) (assay: Fasciola hepatica cathepsin L1 inhibitors, primary screen, counter-screen for PFM18AAP inhibitor project, biochemical, QFRET, fluorogenic peptide substrate (AID 1906;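 further: 0% = plate median of test compound wells and 100% = 1 µM Z-Phe-Ala-diazomethylketone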)). Conditions: recombinant F. hepatica cathepsin L1, Z-Leu-Arg-MCA fluorescence; at 5.96 µM; stronger effect = higher value.

Compound	inhibition
CCOC(=O)c1ccc(-c2ccc(C(=O)Nc3cccnc3)o2)cc1	19% (active)
Cn1cccc1/C=C1\SC(=S)N(NC(=O)c2ccc(Cl)cc2)C1=O	1.38%
COc1ccc(CNC(=O)COC(=O)/C=C/c2ccc(S(=O)(=O)N3CCOCC3)cc2)cc1	0.44%
Cc1cc(C)c(NC(=O)CN2CCOCCOCCOCCOCC2)c(C)c1	2.85%
COc1ccc(CCNC(=O)COC(=O)C2CCCCC2)cc1	-2.54%
O=C(O)c1cccnc1NC1CCCC1	1.66%
CN(C)C(CNC(=O)c1cccc(S(=O)(=O)Nc2ccc(Br)cc2)c1)c1ccco1 (centres undefined)	-0.56%
CC(Sc1nc2cc(Cl)ccc2s1)C(=O)Nc1ccc2c(c1)OCO2 (centres undefined)	-3.27%
CC(C)CN(CC(C)C)CC(O)CN(c1ccccc1)S(=O)(=O)c1ccccc1[N+](=O)[O-] (centres undefined)	4.97%
COC(=O)N(NC(=O)C(O)(C(C)C)C(C)C)c1ccccc1	-0.72%
CC[N+](C)(CC)CCC[n+]1c(-c2ccccc2)c2cc(N)ccc2c2ccc(N)cc21	108% (active)
Cc1cc(NC(=O)CCC(=O)N(c2ccccc2)C(C(=O)NC2CCCC2)c2ccncc2)no1 (centres undefined)	-1.79%
Cn1nccc1NC(=O)Nc1ccc(OC(F)(F)F)cc1	19.4% (active)
CC(C)C(=O)Nc1c(O)c2ccccc2[nH]c1=O	-1.29%
CC1CCN(S(=O)(=O)c2ccc3ncn(CC(=O)N(C)C4CCCCC4)c(=O)c3c2)CC1	1.81%
CCCC(O)(CCC)C(=O)NN(C(=O)CCl)c1cccc(C)c1	27.6% (active)
Cc1ccc(NC(=S)Nc2ncccc2C)c(C)c1	-0.91%
Cc1ccccc1NC(=O)c1ccc(COc2ccc3c(C)cc(=O)oc3c2)cc1	1.96%
CCc1noc(C)c1C(=O)NNC(=O)c1ccc(F)cc1	18.8% (active)
CCN(CC)CCNS(=O)(=O)c1ccc(/C=C/C(=O)O)cc1	8.82%
O=c1c([N+](=O)[O-])cccn1Cc1ccc(F)cc1Cl	-4.32%
O=C1CC2(CCN(C(=O)COc3ccc(F)cc3)CC2)Oc2ccccc21	-0.88%
CCCCCCCNC(=O)C1(CC2CC(c3cccc(Br)c3)=NO2)CCN(C(=O)c2cc(OCC)c(OCC)c(OCC)c2)CC1 (centres undefined)	30% (active)
CN(C)C(CNC(=O)c1cccc(C#N)c1)c1ccco1 (centres undefined)	22.2% (active)

Compound	inhibition
O=C(CN1C(=O)c2ccccc2C1=O)NCc1ccc(C(=O)O)cc1	10.4%
COc1ccc(C=C(C#N)C#N)c(CSc2ccccn2)c1	-4.15%
Cc1sc(NC(=S)NC(=O)c2cccs2)nc1-c1ccc(CC(C)C)cc1	-0.85%
Cc1ccc(-n2c(C)cc(/C=N\NC(=O)CC(=O)NC(C)C)c2C)cc1	-0.88%
COCCCN(C(=S)Nc1c(C)cc(C)cc1C)C(C)c1ccncc1 (centres undefined)	-2.52%
C/C(=N\NC(N)=S)c1cccnc1	35.1% (active)
CCn1cc(C(=O)N2CCN(Cc3ccc4c(c3)OCO4)CC2)c2cc(OC)c(OC)cc2c1=O	7.48%
Cc1ccccc1OCc1nnc(SCC(=O)N2c3ccccc3Sc3ccc(Cl)cc32)o1	1.54%
Cc1c(C=O)c2ccccc2n1CCOc1ccccc1	1.89%
CN(CC(=O)Nc1cccc(F)c1)C(=O)C1CSC2(C)CCC(=O)N12 (centres undefined)	-4.97%
COC(=O)c1ccccc1Oc1c(F)c(F)nc(N2CCOCC2)c1F	0.49%
Cc1ccc(S(=O)(=O)CC(=O)Nc2sc(C)c(C)c2C(N)=O)cc1	17.8% (active)
CCCOC(=O)Cc1c(O)c2ccccc2[nH]c1=O	46.3% (active)
COc1ccccc1C(=O)NC(CCSC)C(=O)NNC(=O)c1ccccc1C (centres undefined)	7.41%
Cc1ccc2oc(=O)c3cnn(CC(=O)N4CCCCCC4)c3c2c1	-4.76%
CC(=O)c1cc(C#N)c(N2CC(C)OC(C)C2)nc1C (centres undefined)	20% (active)
COCc1cc(C)nc(SCC(=O)Nc2cccc(C)c2)c1C#N	-0.64%
CCC(=O)Nc1nc(OC)cc(OC)n1	3.53%
CC(=O)N1CCc2c(sc(NC(=O)CCS(=O)(=O)c3ccc(C)cc3)c2C(N)=O)C1	-1.1%
CCCNC(=O)C(=O)Nc1cc2c3c(c1)CCC(=O)N3CCC2	57.1% (active)
COCCN(C(=O)C(C)C)c1nnc(-c2ccc(C(C)(C)C)cc2)s1	3.51%
CCn1cnc2scc(-c3ccc(C)c(C)c3)c2c1=O	0.4%
CCOC(=O)NC(=O)CSc1nnc(SCCC(=O)O)s1	-3.27%
Cc1ccc2cc(C)c(N3CCC(C)CC3)nc2c1	-2.83%

Compound	inhibition
CCOc1ccc(CN2CCN(Cc3ccc(C)o3)CC2CCO)cc1 (centres undefined)	-3.26%
N#Cc1ccccc1NC(=O)c1cccc(COc2ccc(Cl)cc2Cl)c1	2.17%
CC(C)N(C(=O)c1ccc(-c2ccccc2F)cc1)C(C)C	-3.72%
CCOC(=O)c1cc(NC(=O)c2cccnc2)ccn1	-0.7%
COC(=O)c1ccc(NC(=O)C23CC4CC(C2)CC(n2cnc(Cl)n2)(C4)C3)cc1	0.89%
COc1ccc(COC(=O)NC(C(=O)O)c2ccccc2)cc1 (centres undefined)	0.08%
COc1ccc(CCNC(=O)C(=O)NCC2CCCN2S(=O)(=O)c2cccs2)cc1OC (centres undefined)	-2.2%
CN(C)c1nc(NN)nc(Nc2ccc(F)cc2)n1	11%
CC(=O)Nc1ccc(CN2CCN(Cc3ccc(F)c(F)c3)C(CCO)C2)cc1 (centres undefined)	-1.18%
O=C1CCCCC1Sc1ccc(Cl)cc1[N+](=O)[O-] (centres undefined)	-1.08%
Cc1ccc(SCC(=O)Nc2nncs2)cc1	-3.07%
O=C(NCc1cccc(Cl)c1)C1CCN(c2nnc(N3CCCC3=O)s2)CC1	-5.47%
O=C(CSc1nc2ccccc2[nH]1)N/N=C/C=C\c1ccccc1[N+](=O)[O-]	4.39%
COC(C/C=C/C(=O)[C@@H](C)OCc1ccccc1)OC	-1.49%
Cc1cc(C)n(-c2nc(O)cc(=O)[nH]2)n1	-2.61%
Cc1ccc(C(=O)N2CCN(C(=O)N3CCOCC3)CC2)cc1	1.67%
O=C(/C=C/c1ccc([N+](=O)[O-])o1)NNC(=O)c1ccc(F)cc1	17.7% (active)
Oc1oc(-c2ccccc2Br)nc1/C=N/c1ccccn1	53.9% (active)
COc1cc(C2C(N3C(=O)c4ccccc4C3=O)C(=O)N2c2ccc(C)c(C)c2)cc(OC)c1OC (centres undefined)	3.07%
CCC(C)N1CC(=O)N2Cc3[nH]c4ccccc4c3C[C@H]2C1=O (some centres undefined)	5.23%
CCc1ccccc1NC(=O)CSc1nnc(CCNC(=O)OC(C)(C)C)o1	-11.2%
COCCn1c(N)c(N(Cc2ccccc2)C(=O)C2CCCCC2)c(=O)[nH]c1=O	3.45%
CN(C)C(CNC(=O)CCCOc1ccccc1)c1ccco1 (centres undefined)	-6.17%
Cc1ccc(C2Nc3ccccc3C(=O)N2CCN2CCNC2=O)cc1 (centres undefined)	28.6% (active)

Compound	inhibition
Cc1ccc(Nc2c(F)c(F)c(F)c(F)c2C(=O)O)c(C)c1	-4.87%
C=CCSc1nnc2c(n1)-c1cccc3cccc-2c13	4.82%
COc1cc(OC)c(C2=NOC(C(=O)Nc3c(C)n(C)n(-c4ccccc4)c3=O)C2)cc1Cl (centres undefined)	4.46%
Cc1cccc(-n2c(SCC(=O)Nc3cccc(S(=O)(=O)NC4=NCCCCC4)c3)nc3ccccc3c2=O)c1C	0.48%
O=C(COc1ccc(S(=O)(=O)N2CCCCC2)cc1)NCc1ccccn1	-1.94%
CC(=O)N1C(=O)/C(=C2\SC(=S)N(NC(=O)c3ccc(O)cc3)C2=O)c2ccccc21	20.6% (active)
Cc1cccc(-n2c(C)cc(/C=N\NC(=O)c3cccs3)c2C)c1	-1.99%
Cc1cccc2sc(N(CCCN(C)C)C(=O)CCS(=O)(=O)c3ccccc3)nc12	28.5% (active)
CC(=O)Nc1ccc(S(=O)(=O)N(C)CC(=O)NCCC2=CCCCC2)cc1	-4.22%
Cc1cc([N+](=O)[O-])c(NC2CCCCC2)c([N+](=O)[O-])c1	5.19%
CC(=O)c1cc(C#N)c(SCC(=O)C(C)(C)C)nc1C	5.58%
Nc1c(Cl)cc(-c2csc(N3CCCC3c3nc4cc(Cl)c(Cl)cc4n3CCOCCO)n2)cc1Cl (centres undefined)	1.62%
CCCc1nnc(SCC(=O)Nc2ccc(C(=O)OCC)cc2)o1	22.8% (active)
CCCCC(O)(CCCC)C(=O)NN(C(=O)CCl)c1ccccc1	18.1% (active)
N#Cc1c(N2CCCCC2)nc(N)c2c(N)nc(SCC(=O)O)cc12	1.83%
CC(=O)c1ccc(NC(=O)Cn2c(=O)oc3ccccc32)cc1	5.59%
CC(OC(=O)CNC(=O)c1ccc(Cl)c([N+](=O)[O-])c1)C(=O)NCc1ccco1 (centres undefined)	-10.4%
CC(OC(=O)CCC(=O)c1ccccc1)C(=O)Nc1ccc(F)cc1 (centres undefined)	-70.5%
O=C(Cc1ccccc1)Nc1cccc(NC(=O)c2ccccc2)c1	-2.42%
Cc1cnc(C(=O)Oc2cccc(Cl)c2Cl)cn1	-0.8%
Cc1nn(CC(=O)NC2CCCCC2)c(=O)c2cccn12	-0.36%
O=C(O)CC1(CC(=O)Nc2cccc(C(F)(F)F)c2)CCCC1	-5.07%
